Among the data in PubChem BioAssay AID2677 (National Center for Advancing Translational Sciences (NCATS), 2010) are Potency values, retold here.

This is one part of the list. Inconclusive results are not listed. The source made the active and inactive calls. The call rests on the fitted dose curve; in most records, active means well fitted inhibition curve with a large enough effect; inconclusive means small, poorly fitted or top-dose-only effect; inactive means no such curve, though single readings can be large or run the other way.

In the test the target is Lysine-specific demethylase 4E (Homo sapiens) (UniProt B2RXH2). Briefly: Confirmation qHTS Assay for Inhibitors of Human Jumonji Domain Containing 2E (JMJD2E). The note with it: Recombinant JMJD2E, FDH-coupled NADH fluorescence (FDH is formaldehyde dehydrogenase). The text has this: The fine interplay among methylation states of several lysine residues on the tails of histone proteins is a major determinant of the transcriptional state of the associated DNA coding regions and is commonly referred to as the histone code. Histone lysine demethylases catalyze the removal of methyl groups from methylated lysine sidechains on histones H3 and H4, thus antagonizing the reactions catalyzed by histone lysine methyltransferases. […] In search for novel inhibitors of JMJD2E demethylase, a member of the largest set of histone demethylases belonging to the Fe(II) and 2-oxoglutarate oxygenase (2OG) superfamily, we performed a quantitative high-throughput screen (Inglese 2006) by using an assay which utilizes a trimethylated peptide substrate corresponding to a fragment of histone H3 (sequence ARKme3STGGK) with detection of the formaldehyde co-product in real time by a formaldehyde dehydrogenase (FDH) coupled reaction. FDH catalyzes oxidation of formaldehyde to formic acid with the concomitant reduction of the non-fluorescent beta-nicotinamide adenine dinucleotide hydrate (NAD+) cofactor to the fluorescent NADH co-product. References: Inglese, J., Auld, D., Jadhav, A., Johnson, R., Simeonov, A., Yasgar, A., Zheng, W. and Austin, C. Proc Natl Acad Sci USA 2006, 103, 11473-11478. N. R. Rose, S. S. Ng, J. Mecinovic, B. M. Lienard, S. H. Bello, Z. Sun, M. A. McDonough, U. Oppermann and C. J. Schofield, J Med Chem, 2008, 51, 7053-7056. Sakurai, M., Rose, N., Schultz, L., Quinn, A., Jadhav, A., Ng, S., Oppermann, U., Schofield, C.J. and Simeonov, A. Mol BioSystems 2009, in press. S. Michael, D. Auld, C. Klumpp, A. Jadhav, W. Zheng, N. Thorne, C. Austin, J. Inglese and A. Simeonov, Assay Drug Dev Technol, 2008, 6, 637-657. Assay Provider: Structural Genomics Consortium [SGC] Screening Center PI: Austin, C.P. Screening Center: NIH Chemical Genomics Center [NCGC]
Lysine-specific demethylase 4E (Homo sapiens), sequence (B2RXH2 1-337 limits assumed): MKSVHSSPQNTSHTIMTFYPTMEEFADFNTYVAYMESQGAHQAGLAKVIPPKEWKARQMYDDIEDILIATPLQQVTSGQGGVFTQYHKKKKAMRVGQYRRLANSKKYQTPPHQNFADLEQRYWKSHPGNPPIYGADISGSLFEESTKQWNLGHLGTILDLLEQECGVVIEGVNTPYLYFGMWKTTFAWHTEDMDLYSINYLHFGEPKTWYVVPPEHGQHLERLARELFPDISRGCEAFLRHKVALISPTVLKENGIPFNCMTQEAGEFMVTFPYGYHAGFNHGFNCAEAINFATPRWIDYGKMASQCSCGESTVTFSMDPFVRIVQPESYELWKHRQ
Reagents and Controls: Ferrous ammonium sulfate, (+)-sodium L-ascorbate, beta-nicotinamide adenine dinucleotide hydrate (NAD+), Tween-20, formaldehyde dehydrogenase from P. putida (FDH), and disodium 2-oxoglutarate were from Sigma (St. Louis, MO). Black solid-bottom 384-well or 1,536-well assay plates were from Greiner Bio-One (Monroe, NC). Enzyme was supplied by Prof. Udo Oppermann, SGC-Oxford. […] The trimethylated histone peptide substrate ARK(me3)STGGK was synthesized and HPLC-purified by the Tufts University Core Facility (Boston, MA). Substrate solution (Sakurai 2009) contained 50 uM ARK(me3)STGGK, 0.00025 U/uL FDH, 50 uM 2-oxoglutarate, 250 uM NAD+, 1 mM ascorbate, and 10 uM ferrous ammonium sulfate. Controls and plate map: Buffer (150 mM HEPES pH 7.5 containing 0.01% Tween-20) in columns 3 and 4 as negative control (no enzyme) and 100 nM JMJD2E final concentration in columns 1,2, and 5-48. Assay Steps: Enzyme and buffer solutions (3 uL) were dispensed into a 1,536-well Greiner black solid-bottom assay plate. The library compounds (23 nL) were transferred using a Kalypsys pintool equipped with 1,536-pin array. The plate was incubated at room temperature (15 min), and then a 1 uL aliquot of substrate solution was added to initiate the reaction. The plate was transferred to ViewLux imager where an initial reading using standard UV optics (Ex 340 nm, Em 450 nm) was obtained. The plate was then removed from the reader, incubated for 30 minutes at room temperature, and returned to the reader for a second fluorescence reading. A fully automated robotic screening system (Kalypsys Inc, San diego, CA) was used to perform the above steps as described previously (Michael 2008). Compound plates containing DMSO as a vehicle-only control were included at regular interval throughout the screen to monitor any systematic trend in the assay signal associated with reagent dispenser variation or decreases in enzyme specific activity. For activity calculations, percent values were computed as the difference in fluorescence intensity between last and first time points. […]
(In general: Quantitative high-throughput screening tests each substance at several concentrations.)
For `Oc1c(CN2CCCC2)cc(COCc2ccccc2)c2cccnc12`, the Potency was 5.01 µM (active).
As to `Nc1ccc(Nc2cc(O)c3ncccc3c2)cc1`, the Potency is 28.2 µM (active).
For `Oc1ccc(/C=C/c2c(F)cccc2F)c2cccnc12`, the Potency is 9.13 µM (active).
For `Oc1cccc2cc(-c3ccncc3)cnc12`, the Potency was 18.2 µM (active).
The result for `O=C1CC(Sc2ncn[nH]2)C(=O)N1c1ccccc1` (stereo unspecified) reads 7.08 µM (active).
Take `Cc1ccc(N2C(=O)CC(Sc3ncn[nH]3)C2=O)cc1` (stereo unspecified): the Potency was 5.01 µM (active).
